MEKK2wt PB1 HTS: raises or lowers MEK5 binding to wildtype human MEKK2 PB1 domain | bead flow cytometry, Alexa488-MEK5 binding to MEKK2 WT; actives lie on both sides | hit rate 1.1% among 290,000 | binding response (% of control), % at 10 µM | Q9Y2U5; in the data active = binding response below about 67% or above about 130%
MEKK3 PB1 HTS: modulators (inhibitors or enhancers) of MEK5 binding to human MEKK3 PB1 domain | Q99759 | bead-based flow cytometry, Alexa488-MEK5 binding to MEKK3; actives lie on both sides; 0 = blocked by unlabeled MEK5, 100 = vehicle | hit rate 1.4% among 290,000 | binding response (% of control), % at 10 µM;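 active = binding response more than 3 SD above or below the average of its plate-row segment, actives on both sides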;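 also: Alexa488 bead fluorescence after subtracting the streptavidin-only scavenger bead signal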
Target sequence (Q99759 whole entry, looked up, the tested form may be a part): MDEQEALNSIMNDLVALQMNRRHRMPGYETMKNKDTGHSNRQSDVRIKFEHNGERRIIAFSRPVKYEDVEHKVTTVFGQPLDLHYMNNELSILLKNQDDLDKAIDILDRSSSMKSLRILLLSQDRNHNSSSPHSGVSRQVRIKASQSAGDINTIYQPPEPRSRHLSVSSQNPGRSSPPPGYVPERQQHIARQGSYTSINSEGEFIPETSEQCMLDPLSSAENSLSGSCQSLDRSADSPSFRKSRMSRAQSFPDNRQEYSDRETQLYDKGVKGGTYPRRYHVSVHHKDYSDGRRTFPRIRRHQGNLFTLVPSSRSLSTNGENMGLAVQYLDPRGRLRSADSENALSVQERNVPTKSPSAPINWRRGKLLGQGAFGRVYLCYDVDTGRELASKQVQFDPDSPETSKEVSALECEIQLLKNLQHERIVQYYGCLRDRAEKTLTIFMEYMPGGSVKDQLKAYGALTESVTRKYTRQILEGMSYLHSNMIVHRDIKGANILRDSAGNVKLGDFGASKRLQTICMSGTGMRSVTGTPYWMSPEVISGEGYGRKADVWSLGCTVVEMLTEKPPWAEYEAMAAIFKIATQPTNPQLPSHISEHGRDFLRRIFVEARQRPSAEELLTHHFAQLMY
GRK2 inh: inhibitors of human GRK2 displacing RNA aptamer | hit rate 0.59% among 330,000 | bead flow cytometry, FAM-aptamer displacement from GRK2 | P25098 | AID 488847 | inhibition of aptamer binding, % at 10 µM;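 active = inhibition of aptamer binding above 40%, roughly 3 SD of noise, on plates passing a quality check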;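 also: median bead fluorescence of bound FAM aptamer so fluorescent compounds give negative values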
MEKK2 mut-MEK5: signal of MEK5 binding to mutant human MEKK2 PB1 domain | bead flow cytometry, Alexa488-MEK5 binding to MEKK2 mutant | percent response, % at 10 µM | hit rate 0.35% among 290,000 | AID 1530; in the data active = percent response above about 24%, passing the limit was not always enough
MEKK2wt confirm: raises or lowers MEK5 binding to wildtype human MEKK2, retest. shares compounds with MEKK3 PB1 HTS. bead flow cytometry, Alexa488-MEK5 binding to MEKK2 WT; actives lie on both sides. binding response (% of control), % at 10 µM. hit rate 2.4% among 5,900; in the data active = binding response below about 16% or above about 210%; inactive = in between
MEKK2mut confirm: signal of MEK5 binding to mutant human MEKK2, retest; shares compounds with MEKK3 PB1 HTS; bead flow cytometry, Alexa488-MEK5 binding to MEKK2 mutant; percent response, % at 10 µM; hit rate 2% among 5,900; in the data active = percent response mostly above about 71%, no sharp cut-off; inactive = mostly below about 38%;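 also: higher means compound restores mutant binding toward wildtype level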
MEKK3-MEK5 inh: confirmation of inhibitors of MEK5 binding to human MEKK3 | shares compounds with MEKK3 PB1 HTS | bead flow cytometry, Alexa488-MEK5 binding to MEKK3; stronger effect = lower value | binding response (% of control), % at 10 µM | hit rate 1.8% among 5,900;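 active = binding response below 72% of control, or above a set upper limit, though filed actives all read lower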;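 also: 100% = DMSO only wells and 0% = binding blocked by excess unlabeled MEK5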
An asterisk follows results filed as active; / = not tested or not shown; [ ] = dose if it differs, or a comment. Hits are enriched below; roughly 2.5% of the tested compounds scored in any of these assays.

SMILES	MEKK2wt PB1 HTS	MEKK3 PB1 HTS	GRK2 inh	MEKK2 mut-MEK5	MEKK2wt confirm	MEKK2mut confirm	MEKK3-MEK5 inh
CN(C)CCCN(C(=O)/C=C/c1cccs1)c1nc2ccc(F)cc2s1	152*	107	0	30	149	30	108
C/C=C/c1ccc(OCCOCCNCc2ccccc2)c(OC)c1	195*	113	0	24*	156	31	108
Cc1ccccc1NC(=O)CN1C(=O)S/C(=C\c2cccn2-c2cccc(C(=O)O)c2)C1=O	119	122*	1	9	105	4	107
Cc1ccc(S(=O)(=O)N2CCC(C(=O)NCCN3CCCCCC3)CC2)cc1	170*	96	0	34*	121	7	94
Cc1ccc2sc(N(CCCN(C)C)C(=O)c3ccc(S(=O)(=O)N(C)Cc4ccccc4)cc3)nc2c1C	/	/	2	/	/	/	/
Cc1ccc(NC(=O)CCCN2C(=O)c3cccc4cccc(c34)C2=O)cc1	110	145*	0	1	100	1	104
O=C(O)c1ccc(CP(=O)(c2ccccc2)c2ccccc2)cc1	123	122*	0	11	105	5	105
O=C1c2ccccc2S(=O)(=O)c2cc(C(=O)N3CCC(C(=O)N4CCCCC4)CC3)ccc21	82	69	0	-8	/	/	/
CCOCCCN(C(=O)Cn1nnc(-c2ccc(OC)c(OC)c2)n1)C(C(=O)NCC1CCCO1)c1ccc(F)cc1 (stereo not drawn)	98	101	1	0	/	/	/
CCC(C)NCCOCCOc1ccc(F)cc1 (stereo not drawn)	3.0*[inhibitor]	2.0*[inhibitor]	0	-21	101	-3	99
CCOC(=O)N1CCC(n2c(=S)[nH]c3cc(OCC)c(OCC)cc3c2=O)CC1	94	95	11	0	/	/	/
Clc1ccc(SCc2csc(N3CCOCC3)n2)cc1	75	74*[inhibitor]	0	-32	95	-4	97
Cc1c(S(=O)(=O)N2CCN(c3cccc(Cl)c3)CC2)c(=O)n(C)c(=O)n1C	109	102	9	5	/	/	/
CN(C)CCCN(C(=O)COc1ccccc1)c1nc2ccc(Cl)cc2s1	167*	105	0	32	154	20	106
Cc1ccc(C(=O)OCC(=O)Nc2cc(C(C)(C)C)no2)c(C)c1	/	/	4	/	/	/	/
Cc1ccc(S(=O)(=O)N2CCN(c3nc(CN4CCCC4)nc4sc(C)c(C)c34)CC2)cc1	/	/	0	/	/	/	/
O=C(CSc1ccc(-c2ccco2)nn1)c1ccc(F)cc1	105	128*	1	1	108	4	100
Cc1ccc(C)c(NC(=O)c2cc3ccccn3n2)c1	113	115	1	13	/	/	/
OC(CNCCc1ccc(Cl)cc1)COc1cc(Cl)ccc1Cl (stereo not drawn)	122	107	0	26*	128	22	105
Cc1ccc2nc(SCC(=O)Nc3cccc(Cl)c3)nc(=O)n2c1	/	/	1	/	/	/	/
COc1ccc(CN2CCNC(=O)C2CC(=O)NCc2cnn(C)c2)cc1OC (stereo not drawn)	107	101	4	9	/	/	/
COc1ccc(NC(=O)c2cccc(N3C(=O)NC4CC3(C)Oc3ccccc34)c2)cc1 (stereo not drawn)	122	133*	7	8	99	1	99
COc1cc(/C=N/NC(=O)CN(Cc2ccccc2)S(=O)(=O)c2ccc3c(c2)OCCO3)ccc1O	107	136*	0	0	101	0	102
CCOCCCNC(=S)NCCCNc1nc2cc3c(cc2cc1C#N)OCO3	-4.0*[inhibitor]	1.0*[inhibitor]	3	-18	97	-2	99
CC(C)C[C@H]1CN=C(Nc2ccccc2)N1CCCC1CCCCC1	126	105	2	24*	127	13	104
SMILES	MEKK2wt PB1 HTS	MEKK3 PB1 HTS	GRK2 inh	MEKK2 mut-MEK5	MEKK2wt confirm	MEKK2mut confirm	MEKK3-MEK5 inh
O=S1(=O)CCOCCCN1Cc1ccccc1F	94	99	0	-6	/	/	/
COCCCNC(=O)CN(Cc1ccccc1)S(=O)(=O)c1ccccc1	108	103	1	27*	104	2	102
OCCC1CN(Cc2cnc(N3CCOCC3)s2)CCN1C1CCCC1 (stereo not drawn)	96	92	1	-5	/	/	/
COC(=O)N1C/C=C\C(c2ccc(OC)cc2)N(Cc2ccc(F)cc2)C(=O)C1 (stereo not drawn)	94	96	/	3	/	/	/
CC1(C)C2CCC(C2)C1(C)NC(=O)CNC1CCCCC1 (stereo not drawn)	108	109	0	-1	/	/	/
Cc1nc(NC(=O)CSc2nnc(-c3ccncc3)n2C)sc1C	97	101	3	0	/	/	/
CCc1c(C)nc2ccc(Br)cc2c1SCCC#N	90	85	0	-4	/	/	/
COCCNCC(O)CON=C1c2ccccc2-c2ccccc21 (stereo not drawn)	120	106	0	11	/	/	/
CCOC(=O)c1c(NC(=O)Nc2ccc(F)cc2)sc2c1CCN(C)C2	141*	129*	0	31	124	4	101
CCNC(=O)NC(=O)C(C)On1nnc2ccc(S(=O)(=O)N(CC)CC)cc21 (stereo not drawn)	106	150*	2	1	98	2	101
COc1ccc(C2=NOC(C)(c3nnc(-c4ccc(F)cc4)o3)C2)cc1 (stereo not drawn)	96	81*[inhibitor]	3	-2	97	-10	95
CC(C)OCc1ccc(C(=O)N2CCN(CC(=O)N3CCCC3)CC2)cc1	/	/	0	/	/	/	/
Cc1cc(C)c(OCCCCN2CCNCC2)c(C)c1	104	107	0	9	/	/	/
Cc1ccc(-n2nc3c(=O)n(CC(=O)NC(C)CCc4ccccc4)nc(C)c3c2C)cc1 (stereo not drawn)	96	94	0	-1	/	/	/
COc1ccc(CC(=O)OCC(=O)NC2CCCC(C)C2C)cc1OC (stereo not drawn)	/	/	0	/	/	/	/
CCOC(=O)Cn1nc(C)c(NC(=O)COc2ccc([N+](=O)[O-])cc2)c1C	88	96	6	-9	/	/	/
Cc1cc(NS(=O)(=O)c2cccs2)no1	2.0*[inhibitor]	2.0*[inhibitor]	0	-18	98	-1	98
NC(=O)c1cc([N+](=O)[O-])ccc1NCc1cccc(N)c1	/	/	1	/	/	/	/
CCOc1ccc(C(=O)N[C@H](C(=O)NNC(=O)c2cccs2)C(C)C)cc1	/	/	2	/	/	/	/
O=C(Nc1ccc(N2CCCCC2)cc1)c1cccnc1Cl	111	108	2	5	/	/	/
CC12CN3CC(C)(CN(C1)C3c1ccc(F)cc1)C2 (stereo not drawn)	115	130*	0	1	103	-3	98
Cc1ccccc1-n1c(SCc2c(C)noc2C)nnc1-c1cccnc1	28*[inhibitor]	101	0	30*	109	2	96

Compound activity (PubChem BioAssay)
